Screening results from PubChem.
Compounds with a hit are over-represented: about 4.7% of the library has one in this group of screens.
HSP90 refold inh: blocks HSP90-mediated luciferase refolding in reticulocyte lysate; Rabbit reticulocyte lysate, luciferase refolding luminescence, 3 h; 0.91% of 290,000 active; inhibition, % at 5.6 µM;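 active means inhibition above the screen-wide mean plus 3 SD, computed separately per campaign, cut at about 16% in these data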;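 further: 0% = DMSO wells and 100% = 60 µM geldanamycin wells; inhibitors lower the luminescence because luciferase stays unfolded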
TROY NFkB inh: inhibitors of TROY-dependent NF-kB signaling; Q293 LMP1-TROYcd NF-kB luciferase reporter, 4 h; inhibition, % at 10 µM; 0.98% of 360,000 active; AID 1347056;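 active means compounds whose plate-normalised and pattern-corrected inhibition of the luciferase reporter signal at the single screening dose is 50% or more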
HSF1 inh: HSF1 inhibition | 0.77% of 300,000 active | NIH3T3-HGL HSE-luciferase, MG132-induced, luminescence 8 h; stronger effect = lower value | activity change, negative = inhibition, % at 7.5 µM (by protocol) | AID 2098;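 active means more than half of replicate wells show activity change below -50%, luminescence cut by over half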;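 further: luciferase reports HSF-1 transcriptional activity via heat shock element; 0% = median of DMSO wells and -100% = zero luminescence signal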
TWEAK-Fn14 inh: inhibitors of TWEAK-Fn14 interaction signaling. TWEAK-stimulated Fn14 reporter cells, luciferase luminescence, 8 h. inhibition, % at 10 µM. 2% of 360,000 active; in the data active means inhibition above about 50%
LMP1 NFkB inh: Epstein-Barr LMP1 NF-kappaB reporter inhibition; 0.69% of 350,000 active; LMP1-induced NF-kappaB luciferase reporter cells, luminescence; inhibition, % at 12.5 µM; AID 504558; in the data active means inhibition above about 41%;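 further: 0% = neutral control wells and 100% = reference inhibitor control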
HSF1 activator: increases HSF-1 driven luciferase reporter signal. NIH3T3-HGL HSF-1 luciferase reporter, MG132, 8 h; 100% = twice DMSO control signal. activation, % at 9 µM. 1.7% of 300,000 active. AID 504408;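 active means mean replicate activation of at least 50% with a set share of replicates each reaching 50%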;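 further: 0% = median of the neutral control wells and 100% = twice that signal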
HSP90 inh confirm: confirmation of HSP90 inhibitors; shares compounds with HSP90 refold inh; rabbit reticulocyte lysate, luciferase refolding luminescence, 3 h; inhibition, % at 5.9 µM; 64% of 2,300 active; in the data active means inhibition above about 18%;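 further: 0% = vehicle wells and 100% = reference inhibitor wells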
luciferase ctr: blocks native firefly luciferase in HSP90 counter-screen; shares compounds with HSP90 refold inh; purified native firefly luciferase, luminescence; inhibition, % at 5.9 µM; 48% of 2,300 active; AID 1847;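 active means inhibition above the mean inhibition of all tested sample wells plus 3 SD, cut at about 10% in these data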;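 further: 0% = DMSO with luciferase and 100% = wells lacking luciferase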
Target sequence (P08659 whole entry, looked up): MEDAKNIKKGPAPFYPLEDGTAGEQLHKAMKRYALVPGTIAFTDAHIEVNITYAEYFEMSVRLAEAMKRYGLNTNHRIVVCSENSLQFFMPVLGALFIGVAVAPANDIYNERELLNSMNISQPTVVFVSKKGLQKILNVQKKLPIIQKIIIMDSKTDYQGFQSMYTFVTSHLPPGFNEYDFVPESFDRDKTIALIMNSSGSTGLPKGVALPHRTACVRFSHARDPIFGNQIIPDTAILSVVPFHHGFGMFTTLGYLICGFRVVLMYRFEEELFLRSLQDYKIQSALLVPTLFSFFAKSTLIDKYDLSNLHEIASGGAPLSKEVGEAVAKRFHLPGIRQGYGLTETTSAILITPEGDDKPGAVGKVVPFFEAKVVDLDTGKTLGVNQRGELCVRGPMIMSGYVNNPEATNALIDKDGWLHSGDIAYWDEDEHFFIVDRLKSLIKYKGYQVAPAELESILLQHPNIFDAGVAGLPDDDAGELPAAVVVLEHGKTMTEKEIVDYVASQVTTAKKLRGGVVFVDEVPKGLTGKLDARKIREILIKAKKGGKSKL
* = called active by the depositor; / = no result shown.

SMILES	HSP90 refold inh	TROY NFkB inh	HSF1 inh	TWEAK-Fn14 inh	LMP1 NFkB inh	HSF1 activator	HSP90 inh confirm	luciferase ctr
c1ccc(-c2nnc(-c3ccccn3)s2)nc1	35*	28	20	81*	47*	/	64*	44*
Cc1ccc(/C=C2/NC(=O)N(c3ccccc3)C2=O)o1	-3	25	14	8	-16	28	/	/
Cc1c(/C(O)=C2/C(=O)C(=O)N(CCN3CCOCC3)C2c2cccs2)cnn1-c1ccccc1 (stereo not given)	45*	60*	-1	53*	-5	-6	47*	40*
COc1cccc2cc(-c3nc4ccccc4o3)c(=O)oc12	19*	4	14	29	-30	6	18*	2
O=C(Nc1cccc(/C=C/c2ccccn2)c1)c1ccc(-n2cncn2)c([N+](=O)[O-])c1	/	34	1	42	0	-13	/	/
C(=C\c1ccccc1)/CN1CCN(C(c2nnnn2Cc2ccccc2)C2CC2)CC1 (stereo not given)	/	-25	/	-27	/	/	/	/
CC(C)c1ccc(NC(=S)Nc2cccc3ccccc23)cc1	21*	70*	-68*	53*	-3	-72	19*	-21
Cc1c(C(=O)O)cccc1-n1c(C)cc(C=O)c1C	22*	-16	-6	-9	6	-12	19*	5
CCCc1ccc(-c2cc(C(=O)N3CCN(c4ccccn4)CC3)c3ccccc3n2)cc1	38*	48	-20	32	6	-32	43*	12*
O=c1[nH]c(=O)n2ncnc2[nH]1	/	0	/	-14	-3	/	/	/
CNc1nc(-c2ccc3c(c2)CCN3C(=O)c2ccc(F)cc2)cs1	19*	3	/	9	-7	/	14	-23
CCC(=O)c1ccc(OCc2ccc(C(=O)OC)cc2)cc1	30*	-40	1	15	-11	-11	62*	-3
CCOc1ccc(NC(=O)Nc2cccc(C)n2)cc1	-4	-46	3	10	-12	23	/	/
Cc1cc(NC(=O)c2ccc3c(c2)OCCO3)no1	27*	40	11	77*	60*	29	58*	49*
COc1ccc(NC(=O)C2(C)CCN2Cc2ccccc2Cl)cc1OC (stereo not given)	/	24	/	-8	/	/	/	/
Cc1ccc(C(=O)Nc2cc3c(cc2Cl)OCCCO3)cc1	-1	-47	13	-31	-36	29	/	/
Cc1cc(/C=N/Nc2nc(N)ncc2[N+](=O)[O-])c(C)n1-c1ccccc1F	78*	/	-4	/	/	-7	94*	89*
CCOc1ccc(N=Cc2ccc([N+](=O)[O-])cc2)c(O)c1	/	-44	/	-7	-5	/	/	/
O=C1COc2ccc3ccccc3c21	25*	48	-9	9	-14	-12	6	-3
O=C1NC(=Nc2ccccc2Cl)S/C1=C\c1ccc(C(=O)O)cc1	-4	-16	2	-1	2	3	/	/
COc1ccccc1N/C=C/c1onc(C)c1[N+](=O)[O-]	39*	72*	-46	78*	-9	-51	78*	71*
O=C(NCc1cccnc1)c1cc(C2CCCN(C(=O)c3cccc(O)c3)C2)on1 (stereo not given)	/	0	/	-4	/	/	/	/
Cc1ccc(C(=O)CSc2cnc3ccccc3n2)cc1C	37*	76*	-48	89*	-6	-56	47*	29*
Cc1ccc(C2/C(=C(/O)c3cnn(-c4ccccc4)c3C)C(=O)C(=O)N2CCN2CCOCC2)o1 (stereo not given)	21*	-11	-8	18	-6	-7	16	5
Cc1cccc(C(=O)NC(=S)Nc2ccc(S(=O)(=O)N3CCN(C)CC3)cc2)c1	-5	6	1	-10	-8	3	/	/
SMILES	HSP90 refold inh	TROY NFkB inh	HSF1 inh	TWEAK-Fn14 inh	LMP1 NFkB inh	HSF1 activator	HSP90 inh confirm	luciferase ctr
O=C(NCc1ccco1)c1ccccc1Br	19*	7	4	-2	-19	-4	0	-6
Oc1ccc(-c2csc(Nc3ccccn3)n2)cc1	21*	-27	30	6	-29	63*	-2	-12
O=C(c1ccncc1)N1N=C(c2ccc(Br)cc2)CC1c1ccccc1O (stereo not given)	1	12	2	11	-5	13	/	/
Cc1ccc(C(=O)NCCNc2ccc(Cl)cc2[N+](=O)[O-])o1	-2	9	4	16	5	10	/	/
COC(=O)CCC(=O)OC1(C)C(=O)C=C2C=C(C3CC3)N(CC(C)C)C=C2C1=O (stereo not given)	/	/	-3	/	/	0	/	/
COc1ccc(-n2ncc3c(N4CCCCC4)ncnc32)cc1	67*	86*	-81*	104*	76*	-84	90*	86*
Cc1onc(-c2ccccc2)c1C(=O)n1nnc2ccccc21	-1	-4	2	4	-1	27	/	/
CCOc1ccc(OCc2ccc(C(=O)N3N=C(C(F)F)CC3(O)C(F)F)o2)cc1 (stereo not given)	28*	-8	1	-5	-3	1	13	-6
CCN1C(=O)[C@H]2[C@@H](c3ccc(C)cc3)N[C@]3(CCCN(CCC(C)C)C3=O)[C@H]2C1=O	/	6	/	17	3	/	/	/
CC(=O)c1ccc(NC(=O)c2noc(C(C)C)c2[N+](=O)[O-])cc1	2	-43	1	0	-23	-3	/	/
O=C1CCCCC1Sc1nnc(-c2ccc3c(c2)OCO3)o1 (stereo not given)	75*	87*	-34	104*	56*	-41	93*	79*
O=C(O)c1ccc2c3n(nc2c1)-c1ccc(Cl)cc1CO3	84*	/	36	/	/	16	75*	27*
COc1ccc(CCNc2nc(-c3sc(N)nc3C)cs2)cc1OC	29*	4	-5	-9	16	-7	5	-5
COc1ccc(NC(=O)NNC(=O)c2ccc(-c3ccccc3)cc2)c(OC)c1	5	-15	-23	-1	-3	-31	/	/
CCCc1nn(C)c(C(=O)Nc2cccc(Cl)c2)c1Cl	26*	70*	/	78*	2	/	35*	36*
CC(C)CC1C(C#N)=C(N)Oc2n[nH]c(-c3cccs3)c21 (stereo not given)	18*	-23	6	12	-10	-3	-7	1
O=C(Nc1ccc(Cl)cc1)c1ccc2c(=O)n3c(nc2c1)CCCCC3	-4	-3	9	8	-23	15	/	/
COc1ccc(N(C)C(=O)Nc2ccc3nsnc3c2)cc1	21*	20	6	8	-10	47	0	-12
Cc1cccc(N=C2NC(=O)/C(=C/C=C/c3ccco3)S2)c1	2	5	9	22	-31	-3	/	/
O=C(OCC(=O)N1CCOCC1)c1ccccc1Br	-5	-25	2	-4	-5	15	/	/
